Compound activity from PubChem BioAssay.
ELG1 repair inh – ELG1-dependent DNA repair inhibition; HEK293T ELG1-luciferase reporter, luminescence, 16 h; DNA damage induced by 5-fluorouridine; Potency, µM (top dose mostly 46.1 µM), hits mostly inhibitors; 330,000 compounds, 2.3% hits; also: nearly all actives have a fitted effect of over 55% in size
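Reporter activity after DNA damage by 5-fluorouridine is monitored. Compound-treated cells incubate 16 hr at 37 °C, then ONE-Glo is added for 30 min before luminescence reading.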
KB-3-1 tox – KB-3-1 parental cell cytotoxicity. Potency, µM (top dose mostly 46.1 µM), actives largely listed as cytotoxic. KB-3-1 viability, CellTiter-Glo ATP luminescence, 72 h. 400,000 compounds, 1.4% hits; also: nearly all actives have a fitted effect of over 60% in size
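Parental KB-3-1 adenocarcinoma cells in phenol-red-free DMEM with 10% FBS were pin-treated with compounds at several concentrations, incubated 72 h at 37 °C, and viability read by CellTiter-Glo luminescence; concentration-effect curves were fitted after normalization.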
MCF10A rerep – induces DNA re-replication in MCF 10a normal breast cells; MCF 10A DNA re-replication, Hoechst nuclear intensity, 48 h; Potency, µM (highest dose often 46.1 µM), most hits filed as activators; 350,000 compounds, 2.9% hits; also: nearly all actives have a fitted effect of over 50% in size
SW480 rerep – induces DNA re-replication in SW480 colon adenocarcinoma cells. 340,000 compounds, 1.8% hits. Potency, µM (top dose mostly 46.1 µM), hits mostly activators. SW480 DNA re-replication, Hoechst DNA content imaging, 48 h; also: nearly all actives have a fitted effect of over 55% in size
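Readout is total intensity of Hoechst-stained nuclei, excited at 405 nm and collected at 500-530 nm. Compound treatment lasted 48 hr at 37 C in 5% CO2 before staining.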
KB-V1 MDR tox – KB-V1 MDR subline cytotoxicity; KB-V1 MDR cells viability, CellTiter-Glo, 72 h; Potency, µM (top dose mostly 46.1 µM), hits mostly cytotoxic; 400,000 compounds, 3.4% hits; AID 1347076; also: nearly all actives have a fitted effect of over 60% in size
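Following 72 h at 37 degrees C with compound, KB-V1 cell viability was read by CellTiter-Glo luminescence, medium being phenol-red-free DMEM plus 10% FBS; concentration-response parameters came from normalized, curve-fitted qHTS data.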
ELG1 FLuc counter – luciferase inhibition in cell-free luciferin readout for ELG1 hits. shares compounds with ELG1 repair inh. cell-free firefly luciferase luminescence counter-screen, ViewLux. Potency, µM (top dose mostly 46.1 µM), most hits filed as inhibitors. 350 compounds, 3% hits
ELG1-Luc inh – confirmation of human ELG1-dependent DNA repair inhibitors | shares compounds with ELG1 repair inh | HEK293T ELG1-luciferase levels, luminescence; cells co-treated with 5-fluorouridine | Potency, µM (top dose mostly 46.1 µM), usual class: inhibitors | 670 compounds, 68% hits | AID 624248; also: nearly all actives have a fitted effect of over 55% in size
ELG1 MMS Luc – MMS-stimulated human ELG1 repair inhibition, confirmed. shares compounds with ELG1 repair inh. HEK293T luciferase-tagged ELG1 level, MMS stimulated. Potency, µM (doses to about 46.1 µM), usual class: inhibitors. 670 compounds, 53% hits; also: nearly all actives have a fitted effect of over 60% in size
ELG1 5FU viab – confirmation of ELG1 repair inhibitors: viability with 5FU; shares compounds with ELG1 repair inh; cell viability with 5-FU, ELG1-dependent repair; Potency, µM (highest dose often 46.1 µM), usual class: cytotoxic; 670 tested, under 10 active; AID 624250;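 also: ELG1-luc HEK293T cells cotreated with 5-fluorouridine at 10 µM final; viability measured 16 h after compound addition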
ELG1 MMS cell – confirmation of ELG1 repair inhibitors: viability with MMS. shares compounds with ELG1 repair inh. Cell viability with MMS, ELG1-dependent DNA repair. Potency, µM (highest dose often 46.1 µM), actives largely listed as cytotoxic. 670 compounds, 33% hits;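 also: ELG1-luc HEK293T cells co-treated with 10 µM MMS; viability read 16 h after compound addition; nearly all actives have a fitted effect of over 60% in size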
ELG1 unstim viab – affects unstimulated cell viability, ELG1 hit counter-screen. shares compounds with ELG1 repair inh. cell viability counter-screen, unstimulated, luminescence. Potency, µM (highest dose often 45.9 µM), usual class: cytotoxic. 900 compounds, 8% hits. AID 624252;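 also: compound exposure lasted 16 hours before reading; nearly all actives have a fitted effect of over 55% in size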
FLuc enzyme – inhibits purified firefly luciferase, counter-screen for ELG1 hits | 350 compounds, 10% hits | AID 624253 | Potency, µM (series often up to 57.5 µM), most hits filed as inhibitors | purified firefly luciferase, luminescence counter-screen | shares compounds with ELG1 repair inh
Each line names hits and unclear results; the compound was inactive in the other large screens (follow-up assays come after a bar, where shown). Only some compounds are listed: those with a hit (about 8.2% of all), similar ones and a draw of the others. Calls follow the shape of the dose curve; as a rule, active = well fitted curve in the direction sought with a large enough effect; inconclusive = small, poorly fitted or top-dose-only effect, or another doubt; inactive = no such curve, though single readings can be large; an effect the other way counts as inactive or inconclusive.

Cc1cccc(N2CCN(C3=NC(=O)/C(=C\c4cn[nH]c4-c4ccccc4)S3)CC2)c1	ELG1 repair inh 2.31µM | ELG1 FLuc counter inactive | ELG1-Luc inh 1.41µM | ELG1 MMS Luc 11.2µM | ELG1 5FU viab inconclusive | ELG1 MMS cell inconclusive | ELG1 unstim viab inconclusive | FLuc enzyme inactive
CCC(=O)N1CCc2cc(S(=O)(=O)NC(CC(C)C)C(=O)NCCc3ccccc3)ccc21 (centres undefined)	none (no result: ELG1 repair inh, MCF10A rerep, SW480 rerep)
COc1ccccc1-n1c(SCC(=O)N2CCOCC2)nc2ccccc2c1=O	none
O=C(Nc1ccc(Br)cc1F)c1cc(S(=O)(=O)NC2CCCCC2)ccc1F	none (no result: ELG1 repair inh, MCF10A rerep, SW480 rerep)
CC(=O)c1cc2c(cc1NC(=O)CSc1nc3ccccc3o1)OCO2	ELG1 repair inh inconclusive | ELG1 FLuc counter inactive | ELG1 unstim viab inactive | FLuc enzyme inactive
CC(NC(=O)c1cccc(Cl)c1)C1CC2CCC1C2 (centres undefined)	KB-V1 MDR tox inconclusive
COc1ccc(C2=NN(C(=O)COc3ncnc4ccccc34)C(c3ccco3)C2)cc1 (centres undefined)	ELG1 repair inh 4.11µM, SW480 rerep inconclusive | ELG1-Luc inh inconclusive | ELG1 MMS Luc inactive | ELG1 5FU viab inconclusive | ELG1 MMS cell inactive | ELG1 unstim viab inactive
COc1ccc(Cl)cc1NC(=O)N1CCN(Cc2cc(=O)n3nc(-c4ccccc4)sc3n2)CC1	none (no result: ELG1 repair inh, MCF10A rerep, SW480 rerep)
Cn1cccc1C(=O)OCC(=O)c1c[nH]c2ccccc12	ELG1 repair inh inconclusive, KB-3-1 tox inconclusive | ELG1 unstim viab inactive
COc1ccc(CCNc2nc(-c3cccnc3)nc3ccccc23)cc1OC	ELG1 repair inh 2.59µM, MCF10A rerep inconclusive, SW480 rerep inconclusive, KB-V1 MDR tox 8.2µM | ELG1 FLuc counter inactive | ELG1-Luc inh 3.15µM | ELG1 MMS Luc 12.6µM | ELG1 5FU viab inconclusive | ELG1 MMS cell inconclusive | ELG1 unstim viab inconclusive | FLuc enzyme inconclusive
COCCn1c(C)cc(C(=O)COC(=O)c2cccnc2SC)c1C	ELG1 repair inh inconclusive, SW480 rerep inconclusive | ELG1 FLuc counter inactive | ELG1 unstim viab inconclusive | FLuc enzyme 0.517µM
CCS(=O)(=O)N1CCN(C(=O)c2ccc3nc(C)c(N(C)C(=O)CCc4ccccc4)n3c2)CC1	none (no result: ELG1 repair inh, MCF10A rerep, SW480 rerep)
CC1(C(=O)Nc2ccc3c(c2)OCCO3)CCN1Cc1ccc(-c2ccccn2)cc1 (centres undefined)	KB-V1 MDR tox inconclusive (no result: ELG1 repair inh, MCF10A rerep, SW480 rerep)
CC(=O)N/N=C/c1c(C)[nH]n(-c2ccccc2)c1=O	KB-V1 MDR tox inconclusive
CCOC(=O)[C@H]1[C@H]2COc3ccc(C)cc3[C@@H]2N2C(=O)CN(CC3CCCO3)C(=O)[C@@]12C (some centres undefined)	none
COC(=O)c1ccccc1-c1ccc(C=O)o1	none
COc1ccc(Oc2c(C(F)(F)F)oc3cc(OCC(=O)O)ccc3c2=O)cc1	KB-V1 MDR tox inconclusive
Cc1ccc(-n2c(=O)c3ccccc3n(CC(=O)Nc3cccc(C(F)(F)F)c3)c2=O)cc1	KB-V1 MDR tox inconclusive (no result: ELG1 repair inh, MCF10A rerep, SW480 rerep)
COc1ccccc1CNC(=O)CN1C(=O)CSc2c1c(C)nn2-c1ccccc1	none (no result: ELG1 repair inh, MCF10A rerep, SW480 rerep)
O=Cc1cn(CC(=O)Nc2ccc(F)cc2)c2ccccc12	ELG1 repair inh 3.66µM, SW480 rerep inconclusive, KB-V1 MDR tox inconclusive | ELG1-Luc inh inactive | ELG1 MMS Luc 3.15µM | ELG1 5FU viab inactive | ELG1 MMS cell 14.1µM | ELG1 unstim viab inactive
O=C(COC(=O)C1CC2C=CC1C2)Nc1c(Br)cc([N+](=O)[O-])cc1Br (centres undefined)	ELG1 repair inh 4.6µM (no result: KB-3-1 tox, KB-V1 MDR tox) | ELG1-Luc inh 7.9µM | ELG1 MMS Luc inactive | ELG1 5FU viab inconclusive | ELG1 MMS cell inconclusive | ELG1 unstim viab inconclusive
c1ccc2c(c1)CCN(c1nc(CN3CCOCC3)nc3sc4c(c13)CCCC4)C2	ELG1 repair inh 10µM, KB-3-1 tox inconclusive, MCF10A rerep inconclusive, KB-V1 MDR tox inconclusive | ELG1 FLuc counter inactive | ELG1-Luc inh 10µM | ELG1 MMS Luc inconclusive | ELG1 5FU viab inconclusive | ELG1 MMS cell inactive | ELG1 unstim viab inactive | FLuc enzyme inactive
COc1ccccc1NC(=O)CSCc1cc(=O)c2c(C)cc(C)cc2[nH]1	none (no result: ELG1 repair inh, MCF10A rerep, SW480 rerep)
CCc1cc(C(=O)Nc2cnn(Cc3ccc(F)cc3)c2)no1	none (no result: ELG1 repair inh, MCF10A rerep, SW480 rerep)
Cc1nc2ccccc2n1CC(=O)N/N=C\c1ccccn1	none
CC(C)N(C(=O)Cn1cnc2cc([N+](=O)[O-])ccc2c1=O)C(C)C	none (no result: KB-3-1 tox, MCF10A rerep, SW480 rerep, KB-V1 MDR tox)
Cc1ccc(C(=O)OCC(=O)c2c[nH]c3ccccc23)cc1	ELG1 repair inh inconclusive
O=[N+]([O-])c1ccc2ncnc(N3CCN(Cc4ccc5c(c4)OCO5)CC3)c2c1	ELG1 repair inh 2.06µM, KB-V1 MDR tox inconclusive | ELG1-Luc inh 4.99µM | ELG1 MMS Luc 12.5µM | ELG1 5FU viab inactive | ELG1 MMS cell 25µM | ELG1 unstim viab inconclusive
O=C(Cc1ccc([N+](=O)[O-])cc1)c1c(O)cc(O)cc1O	none
COc1ccc2cc(C[C@@H]3CC[C@@H](CO)O3)ccc2c1	ELG1 repair inh inconclusive | ELG1 unstim viab inactive
O=C(CSc1nnc(COc2ccc(Cl)cc2)o1)Nc1ccccc1	none (no result: ELG1 repair inh, MCF10A rerep, SW480 rerep)
COc1ccc(Cn2nnc3c(C)n[nH]c(=O)c32)cc1	none
N#Cc1ccc(C(=O)N2CCC3CC2c2cc(N4CCCCC4)ccc23)cc1 (centres undefined)	KB-V1 MDR tox inconclusive (no result: ELG1 repair inh, MCF10A rerep, SW480 rerep)
COc1cc(/C=N/NC(=O)c2ccc(CN3c4cccc5cccc(c45)S3(=O)=O)cc2)cc(OC)c1O	ELG1 repair inh 3.3µM, MCF10A rerep 16µM | ELG1-Luc inh 3.5µM | ELG1 MMS Luc 22µM | ELG1 5FU viab inconclusive | ELG1 MMS cell 25µM | ELG1 unstim viab inconclusive
